Experimental findings from PubChem BioAssay (NCI) are described below.

This is part of a sample that, as a whole, favours compounds with a hit. Of some 79,000 tested, about 15% had one in any assay. Calls of active or inactive are those of the source. No stated cut-off is given here; in the data, active means growth inhibition above about 70%; inactive means the rest.

The nature of the first assay: NCI Yeast Anticancer Drug Screen. Data for the rad14 strain (AID 159).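 Further: 0% = growth of vehicle-treated control cultures.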 The conditions noted are these: S. cerevisiae rad14 strain growth inhibition; at 33.0 µM; active compounds read high. In outline:
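Test compounds were applied to a repair-deficient yeast strain. Its growth was then compared with that of cultures given vehicle alone, and inhibition was expressed relative to those controls.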
With `CCS(=O)(=O)c1ccc(/C=C/C=N/NC(=S)NCC(C)C)cc1`, the growth inhibition was 5% (inactive).
The same measure, in the same setting: in the case of `N#CC(C(=O)Nc1ccccc1)C1=C(Cl)C(=O)c2ccccc2C1=O` (configuration not stated) it was 97% (active); in that of `C[C@H](CCC(=O)NN)[C@H]1CC[C@H]2[C@@H]3CC[C@@H]4C[C@H](O)CC[C@]4(C)[C@H]3CC[C@]12C`, -5% (inactive).
Consider `CC[n+]1ccc2c(C)c3[nH]c4ccc(O)cc4c3c(C)c2c1`, for which the growth inhibition is -20% (inactive).

Still in this assay, the particulars now being: S. cerevisiae rad14 strain growth inhibition; at 100.0 µM; active compounds read high.
With `CCCc1cc(C(=O)OCC)cc(CCC)c1O`, the growth inhibition was 96% (active).
In the case of `CC(C)[N+]([O-])(CCCNc1c2ccccc2nc2cccc([N+](=O)[O-])c12)C(C)C`, the growth inhibition was 99% (active).
Regarding `COc1cc2c3c(cccc3c1)C(=O)N(CCN(C)C)C2=O`, the growth inhibition was -14% (inactive).
On the same count and under the same terms, in the case of `NC(=O)NN=C(CS)CS` it was 97% (active); in that of `Cc1ccc(NC(=O)/C(Cl)=C(\Cl)C(=O)O)cc1C`, 99% (active).
As for `CCN(CC)CC[n+]1ccc2c(C)c3[nH]c4ccc(O)cc4c3c(C)c2c1`, the growth inhibition was 60% (inactive).
On the same count and under the same terms, next, `CC(CC(C)(C)[N+](C)(C)C)[N+](C)(C)C` (configuration not stated): 1% (inactive); `COc1ccc(OC)c2cc3ccccc3cc12`: 18% (inactive).
On the same count and under the same terms, next, `Nc1ncncc1C(C1=C(O)COC1=O)C1=C(O)COC1=O`: -2% (inactive); `CSC1=NNC(SC)=NN1`: 98% (active); `Cc1c(Cl)ccc2c1S(=O)(=O)c1cccc(Cl)c1-2`: 5% (inactive).
On to `[O-][n+]1c2ccc(O)cc2nc2ccc(Cl)cc21`, for which the growth inhibition was 73% (active).
Same read-out and setting: next, `COc1ccc2ccc3ccccc3c2c1C=O`: 83% (active).
On the same count and under the same terms, in the case of `Nc1ccc2c(c1)C(=O)c1cccc(N)c1C2=O` it was 88% (active).
In the case of `O=C(c1ccc(Cl)cc1Cl)C(Cl)Cl`, the growth inhibition is 98% (active).
On the same count and under the same terms, in the case of `COc1cc(C(=O)/C=C/c2ccccc2O)ccc1O` it was 98% (active); in that of `O=Cc1cccc2ccc3ccccc3c12`, 99% (active); in that of `O=C(Nc1ccc(Cl)cc1)OCC#CCCl`, 24% (inactive).
As to `Cn1ccnc1Oc1ccc(Cl)cc1`, the growth inhibition was 98% (active).
On the same count and under the same terms, next, `c1ccc2c(c1)C(=NCCCN1CCCCCC1)c1cccn1-2`: 98% (active).
For the molecule `C/C(=N\O)C1CC2C=C(C#N)C1N(Cc1ccccc1)C2` (configuration not stated), the growth inhibition is 7% (inactive).
The same measure, in the same setting: next, `O=[N+]([O-])C(=C(Sc1ccccc1)Sc1ccccc1)C(Cl)=C(Cl)Cl`: 28% (inactive); `CCCCCCCCCC/C=C\C(=O)O`: 98% (active).
Consider `COc1ccc(N=C2C(=O)Nc3ccc(Br)cc32)cc1`, for which the growth inhibition was -30% (inactive).
Consider `COc1ccccc1C(=O)OCC1CCCN2CCCCC12` (configuration not stated), for which the growth inhibition is 99% (active).
On the same count and under the same terms, next, `CC(C)(Br)C(=O)/C=C/c1ccc(Cl)c(Cl)c1`: 3% (inactive).
Turning to `Nc1ccccc1CC(O)C(=O)O` (configuration not stated), the growth inhibition was 97% (active).
On to `CC(=O)N/N=C/C(C)(C)C(C)(C)/C=N/NC(C)=O`, for which the growth inhibition was 54% (inactive).
For the molecule `CN(C)c1nc2sc3c(c2c(=O)o1)CCCC3`, the growth inhibition was 45% (inactive).
In the case of `CC(C)OC(=O)Oc1ccccc1OC(=O)OC(C)C`, the growth inhibition is 0% (inactive).
Take `Cc1ccc(N)c(S)c1`: the growth inhibition was 96% (active).
Still for that read-out and setting: next, `O=C(O)c1ccccc1NC(=S)c1ccccc1`: 68% (inactive).
Same read-out and setting: in the case of `COC(=O)c1ccc(NCC2=CC(=O)C=CC2=O)cc1O` it was 92% (active).
On the same count and under the same terms, in the case of `NC(N)=N/N=C\c1c2ccccc2cc2ccccc12` it was 95% (active).
Consider `COC(=O)CSSCc1ccc([N+](=O)[O-])cc1`, for which the growth inhibition is 98% (active).
Regarding `CCS(=O)(=O)c1ccc(/C=C/C=N/NC(=S)NCC(C)C)cc1`, the growth inhibition was 3% (inactive).
Still for that read-out and setting: next, `N#CC(C(=O)Nc1ccccc1)C1=C(Cl)C(=O)c2ccccc2C1=O` (configuration not stated): 95% (active).
In the case of `C[C@H](CCC(=O)NN)[C@H]1CC[C@H]2[C@@H]3CC[C@@H]4C[C@H](O)CC[C@]4(C)[C@H]3CC[C@]12C`, the growth inhibition is 12% (inactive).
Take `CC[n+]1ccc2c(C)c3[nH]c4ccc(O)cc4c3c(C)c2c1`: the growth inhibition is -10% (inactive).

A short description of a further assay: NCI Yeast Anticancer Drug Screen. Data for the sgs1 mgt1 strain (AID 161).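 Further: 0% = growth of cultures given vehicle only.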 The conditions noted are these: S. cerevisiae sgs1 mgt1 strain, at 5.0 µM (retest, dose inferred, filed as 0.5), active compounds read high. Summed up:
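Growth of a repair-deficient yeast mutant was monitored after compound treatment and expressed as inhibition relative to vehicle-treated cultures.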
Consider `CCCc1cc(C(=O)OCC)cc(CCC)c1O`, for which the growth inhibition was 1% (inactive).
On the same count and under the same terms, in the case of `CC(C)[N+]([O-])(CCCNc1c2ccccc2nc2cccc([N+](=O)[O-])c12)C(C)C` it was 89% (active); in that of `COc1cc2c3c(cccc3c1)C(=O)N(CCN(C)C)C2=O`, 13% (inactive); in that of `NC(=O)NN=C(CS)CS`, 2% (inactive).
`Cc1ccc(NC(=O)/C(Cl)=C(\Cl)C(=O)O)cc1C`: the growth inhibition was 21% (inactive).
The same measure, in the same setting: in the case of `CCN(CC)CC[n+]1ccc2c(C)c3[nH]c4ccc(O)cc4c3c(C)c2c1` it was 4% (inactive); in that of `CC(CC(C)(C)[N+](C)(C)C)[N+](C)(C)C` (configuration not stated), 1% (inactive); in that of `COc1ccc(OC)c2cc3ccccc3cc12`, -24% (inactive).
As to `Nc1ncncc1C(C1=C(O)COC1=O)C1=C(O)COC1=O`, the growth inhibition is -10% (inactive).
On the same count and under the same terms, in the case of `CSC1=NNC(SC)=NN1` it was -1% (inactive); in that of `Cc1c(Cl)ccc2c1S(=O)(=O)c1cccc(Cl)c1-2`, -13% (inactive); in that of `[O-][n+]1c2ccc(O)cc2nc2ccc(Cl)cc21`, -12% (inactive).
On the same count and under the same terms, next, `COc1ccc2ccc3ccccc3c2c1C=O`: 7% (inactive); `Nc1ccc2c(c1)C(=O)c1cccc(N)c1C2=O`: -9% (inactive); `O=C(c1ccc(Cl)cc1Cl)C(Cl)Cl`: 13% (inactive).
As for `COc1cc(C(=O)/C=C/c2ccccc2O)ccc1O`, the growth inhibition is -4% (inactive).
Still for that read-out and setting: next, `O=Cc1cccc2ccc3ccccc3c12`: -56% (inactive); `O=C(Nc1ccc(Cl)cc1)OCC#CCCl`: 96% (active).
Same read-out and setting: next, `Cn1ccnc1Oc1ccc(Cl)cc1`: -61% (inactive).
The same measure, in the same setting: in the case of `c1ccc2c(c1)C(=NCCCN1CCCCCC1)c1cccn1-2` it was 2% (inactive); in that of `C/C(=N\O)C1CC2C=C(C#N)C1N(Cc1ccccc1)C2` (configuration not stated), -10% (inactive).
Regarding `O=[N+]([O-])C(=C(Sc1ccccc1)Sc1ccccc1)C(Cl)=C(Cl)Cl`, the growth inhibition was 2% (inactive).
Take `CCCCCCCCCC/C=C\C(=O)O`: the growth inhibition is -18% (inactive).
The same measure, in the same setting: in the case of `COc1ccc(N=C2C(=O)Nc3ccc(Br)cc32)cc1` it was -15% (inactive); in that of `COc1ccccc1C(=O)OCC1CCCN2CCCCC12` (configuration not stated), -17% (inactive); in that of `CC(C)(Br)C(=O)/C=C/c1ccc(Cl)c(Cl)c1`, 33% (inactive).
On the same count and under the same terms, in the case of `Nc1ccccc1CC(O)C(=O)O` (configuration not stated) it was -6% (inactive); in that of `CC(=O)N/N=C/C(C)(C)C(C)(C)/C=N/NC(C)=O`, 15% (inactive).
For `CN(C)c1nc2sc3c(c2c(=O)o1)CCCC3`, the growth inhibition is -7% (inactive).
Same read-out and setting: next, `CC(C)OC(=O)Oc1ccccc1OC(=O)OC(C)C`: -2% (inactive); `Cc1ccc(N)c(S)c1`: -1% (inactive); `O=C(O)c1ccccc1NC(=S)c1ccccc1`: -20% (inactive).
As to `COC(=O)c1ccc(NCC2=CC(=O)C=CC2=O)cc1O`, the growth inhibition is 50% (inactive).
On the same count and under the same terms, next, `NC(N)=N/N=C\c1c2ccccc2cc2ccccc12`: 8% (inactive).
The same measure, in the same setting: next, `COC(=O)CSSCc1ccc([N+](=O)[O-])cc1`: 38% (inactive); `CCS(=O)(=O)c1ccc(/C=C/C=N/NC(=S)NCC(C)C)cc1`: 6% (inactive).
Still for that read-out and setting: in the case of `N#CC(C(=O)Nc1ccccc1)C1=C(Cl)C(=O)c2ccccc2C1=O` (configuration not stated) it was 8% (inactive); in that of `C[C@H](CCC(=O)NN)[C@H]1CC[C@H]2[C@@H]3CC[C@@H]4C[C@H](O)CC[C@]4(C)[C@H]3CC[C@]12C`, 3% (inactive).
For `CC[n+]1ccc2c(C)c3[nH]c4ccc(O)cc4c3c(C)c2c1`, the growth inhibition was 4% (inactive).
